From PubChem BioAssay
Only a selection was taken, and hits are over-represented in it overall.
Sm TGR inh – S. mansoni TGR enzyme inhibition; 360,000 tested, 3% active; AID 485364; purified TGR, DTNB reduction, TNB absorbance 405 nm; Potency, µM (top dose mostly 114 µM), most hits filed as inhibitors; Q962Y6; note: nearly all actives have a fitted effect of over 60% in size
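Kinetic colorimetric format: TGR-catalysed, NADPH-driven DTNB reduction monitored via TNB absorbance. Enzyme dispensed at 20 nM; compound exposure 15 min at room temperature before reaction start.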
Shiga inhibitor – blocks Shiga toxin action in Vero cells | Vero cells, Shiga toxin protein synthesis inhibition reporter | inhibition, % at 38.7 µM | 290,000 tested, 9.2% active | AID 2315; in the data active = inhibition mostly above about 28%, no sharp cut-off; inactive = mostly below about 43%
FBPA Giardia inh – blocks Giardia fructose-bisphosphate aldolase activity | Potency, µM (titrated, usually from 59.6 µM), most hits filed as inhibitors | 290,000 tested, 0.71% active | A8B2U2 | purified Giardia FBPA | AID 2451; note: nearly all actives have a fitted effect of over 55% in size
Target sequence (A8B2U2 whole entry, looked up): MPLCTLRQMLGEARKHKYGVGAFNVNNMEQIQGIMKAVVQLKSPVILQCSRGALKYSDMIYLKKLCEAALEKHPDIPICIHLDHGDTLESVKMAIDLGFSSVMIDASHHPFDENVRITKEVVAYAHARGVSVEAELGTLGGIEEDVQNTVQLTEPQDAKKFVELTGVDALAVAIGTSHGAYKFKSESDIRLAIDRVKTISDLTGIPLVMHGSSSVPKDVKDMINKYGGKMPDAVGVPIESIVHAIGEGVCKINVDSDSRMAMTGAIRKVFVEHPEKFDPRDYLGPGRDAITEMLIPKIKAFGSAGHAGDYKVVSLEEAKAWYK
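40 nM FBPA preincubated 10 min at RT with compound (up to 57.5 uM final), then substrate plus GAPDH/TPI/NAD/arsenate coupling and diaphorase/resazurin added. Fluorescence read after 20 min at RT, 525/598 nm.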
LmPK inh – LmPK (Leishmania mexicana) enzyme inhibition. Potency, µM (titrated, usually from 57.5 µM), hits mostly inhibitors. 290,000 tested, 0.37% active. purified LmPK, Kinase-Glo ATP luminescence, 1 h. Q27686
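Pyruvate kinase activity monitored as ATP production (luciferase luminescence). Conditions: 0.1 nM enzyme, 0.5 mM PEP, 0.1 mM ADP, 1 h, RT; normalized against uninhibited and no-enzyme wells.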
Tb PYK inh – inhibitors of Trypanosoma brucei pyruvate kinase; Q57TT1; TbPYK enzyme, Kinase-Glo Plus ATP luminescence, 45 min; Potency, µM (series often up to 76.8 µM), actives largely listed as inhibitors; 410,000 tested, 0.12% active; AID 624173; note: nearly all actives have a fitted effect of over 50% in size
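Readout: single end-point luminescence (Kinase-Glo Plus, 10 min). Reaction conditions were TbPYK/substrate plus 130 uM ADP, 45 min at RT, pH 7.2 TEA buffer. No-enzyme wells served as controls, and data were normalized before concentration-response fitting.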
Cycloheximide cs – affects cycloheximide protein synthesis inhibition readout, counter-screen; cell reporter, cycloheximide protein synthesis inhibition counterscreen; max response, %; 300,000 tested, 12% active; AID 2314; in the data active = max response mostly above about 13%, no sharp cut-off; inactive = mostly below about 14%; note: read at 38.3 µM for the half of the compounds with a filed dose
Numbers stand for hits; . = inactive; ? = inconclusive; / = not tested or not shown; [ ] = remark or other dose. Unless noted, calls come from the whole dose curve; as a rule, active = well fitted curve in the direction sought with a large enough effect; inconclusive = small, poorly fitted or top-dose-only effect, or another doubt; inactive = no such curve, though single readings can be large; an effect the other way counts as inactive or inconclusive.

SMILES	Sm TGR inh	Shiga inhibitor	FBPA Giardia inh	LmPK inh	Tb PYK inh	Cycloheximide cs
Cc1cc(C(=O)N2CCC2(C)C(=O)NS(=O)(=O)c2ccc(Cl)cc2)nn1C (centres undefined)	/	/	/	/	.	/
COc1ccc(-c2cc(OC(=O)c3ccc(F)cc3)c3c(C)oc(C)c3c(=O)c2)cc1OC	.	/	/	/	.	/
O=C(O)c1ccc(N=Nc2c(O)[nH]c3cc(Cl)ccc23)cc1	.	67	.	.	.	36
NS(=O)(=O)c1ccc(CCNC(=O)C2COc3ccccc3C2)cc1 (centres undefined)	.	/	/	/	.	/
CC(=O)NC1=NC(=O)/C(=C/c2cn(C(C)=O)nc2-c2ccccc2)S1	.	.	.	.	7.1µM	.
O=c1[nH]cccc1-c1nc2ccccc2[nH]1	.	55	.	.	.	21
Cn1c(=NC(=O)c2ccccc2[N+](=O)[O-])sc2cccc(F)c21	.	162	.	.	.	63
Cc1ccc(NC(=O)c2ccc3nc[nH]c3c2)cc1C	.	74	.	.	.	46
Cc1ccc2nc(N3C(=O)C(O)=C(C(=O)c4ccco4)C3c3cccs3)sc2c1 (centres undefined)	.	68.4	.	.	.	34.2
Cn1cc(Br)c(C(=O)NNC(=O)Cc2ccc(Cl)cc2)n1	.	.	.	.	.	.
CN1C(=O)C(O)(CC(=O)c2cccnc2)c2ccccc21 (centres undefined)	.	.	.	.	.	.
N#Cc1ccsc1NC(=O)COC(=O)CCS(=O)(=O)c1ccccc1	/	/	/	/	.	/
O=C(c1cccs1)N(Cc1cccnc1)c1nc2c(Cl)cccc2s1	.	/	/	/	.[15.4 µM]	/
Cc1ccc(Nc2cc(C)c3ccc(O)cc3n2)cc1C	.	83.3	?	.	.	43.1
Cc1ccnc(SC2CC(=O)N(c3ccc(C(C)C)cc3)C2=O)n1 (centres undefined)	?	.	.	.	.	.
CN(C)c1ccc(C(CNC(=O)c2cccc(C(F)(F)F)c2)N2CCCC2)cc1 (centres undefined)	.	/	/	/	.	/
COc1cccc(C(=O)Nc2cc(NC(=O)c3cccs3)ccc2C)c1	.	.	.	.	.	.
COc1cccc(-c2csc(N3CCN(C(=S)Nc4ccccc4C)CC3)n2)c1	.	49	.	.	.	18
O=C(CN1CCOCC1)N1CCc2ccccc2C(c2ccccc2)C1 (centres undefined)	.	.	.	.	.	.
COc1ccc(Nc2nnc(SCC3CCCCO3)s2)cc1 (centres undefined)	.	.	.	.	.	.
COc1ccc(O)c(-c2cc(-c3ccccc3Cl)[nH]n2)c1	.	33	.	.	.	26
Cc1nc2c(C)cccn2c1/C(O)=C1\C(=O)C(=O)N(CCN(C)C)C1c1cccs1 (centres undefined)	/	/	/	/	.	/
O=C(NCCc1ccccc1)c1ccc(-n2cnnn2)cc1	.	60.7	.	.	.	46.7
Cc1[nH]ncc1-c1nc2ccccc2[nH]1	.	.	.	.	.	.
O=C(OCc1cnc(Cl)s1)c1cccc(Cl)c1Cl	.	.	.	.	.	14.0
SMILES	Sm TGR inh	Shiga inhibitor	FBPA Giardia inh	LmPK inh	Tb PYK inh	Cycloheximide cs
CC1(C(=O)O)CCC(C(=O)Nc2cccc(F)c2)C1(C)C (centres undefined)	.	.	.	.	.	.
CC1=NN(c2ccccc2)C(=O)/C1=C\c1cc(C)n(C)c1C	.	49	.	.	.	29
O=C(Cn1c(=O)n(Cc2ccco2)c(=O)c2ccccc21)Nc1cccc(Cl)c1	.	30.5	.	.	.	22.9
Cc1nnc(SCc2cccc(CSc3nnc(C)s3)c2)s1	.	.	.	.	.	.
COc1cc(CNc2ccc(N3CCOCC3)cc2)ccc1OCC(=O)NC(C)(C)C	.	.	.	.	.	.
O=C(Nc1ccc(-c2nnc(-c3ccccc3)o2)cc1)C(F)(F)F	.	.	.	.	.	49
CCCC[C@H](NC(C)=O)C(=O)N[C@H]1CC(=O)NCCCC[C@@H](C(N)=O)NC(=O)[C@H](Cc2c[nH]c3ccccc23)NC(=O)[C@H](CCCN=C(N)N)NC(=O)[C@@H](Cc2ccccc2)NC(=O)[C@H](Cc2cnc[nH]2)NC1=O	/	/	.	/	/	.
O=C(CCC1CCCCC1)Nc1nccs1	/	76.6	.	.	.	29.4
Cc1ccc(OCc2cc(C(=O)NCc3cn4ccccc4n3)no2)cc1C	.	37	.	.	.	20
CCc1cc(C(=O)N(CC(C)C)c2c(N)n(Cc3ccccc3)c(=O)[nH]c2=O)sc1C	.	/	/	/	.	/
